In PubChem BioAssay AID504329 (Southern Research Specialized Biocontainment Screening …, 2011) one finds inhibition data, which are given here for 26 compounds.

Molecules are shown by their SMILES. Out of some 340,000 compounds screened, about 1,000 (0.29%) were called active. The list is a sample of the results. Results with a measured potency or affinity are listed apart. Unmarked numbers belong to inactive results. Cut-off read from the data, not from the text of the source: inconclusive = inhibition above about 27% without an active follow-up result; inactive = below that.

The nature of the assay: H1N1 influenza NS1A inhibitors, functional cell based assay (AID 504329). Particulars: percent inhibition, at 12.5 µM, stronger effect = higher value.
On to `Cc1cccc(OCC(=O)NCC(=O)N/N=C/c2cc(Br)ccc2OCc2ccccc2)c1`, for which the inhibition was 9.61%. As to `COc1ccc(C(CCN2CCN(c3ccccc3)CC2)c2c(O)cc(OC)cc2OC)cc1` (stereo unspecified), the inhibition was 15.3%. Next, `COc1cc(O)c(C(CCN2CCCC2)c2ccc(N(C)C)cc2)c(OC)c1` (stereo unspecified): 26.1%; `COc1cc(OC)c2ccc(=O)oc2c1C(CCN1CCCCC1)c1ccc(N(C)C)cc1` (stereo unspecified): 9.04%; `COc1cc(OC)c2ccc(=O)oc2c1C(CCN1CCCC1)c1ccc(N(C)C)cc1` (stereo unspecified): 21.8%. With `NC(=O)CCN1CCN(C(=O)c2ccc3nc(Cc4cccc(Cl)c4)oc3c2)CC1` the figure was -5.64%; with `CCOC(=O)c1c(NC(=O)COC(=O)Cc2n[nH]c(=O)c3ccccc23)sc(C(=O)N(C)C)c1C`, -4.28%; with `CCCOc1ccc(/C=N/Nc2ccc(C(=O)O)cc2)c(OCCC)c1`, 10.8%. Regarding `COc1ccccc1/C=N\Nc1ccccc1[N+](=O)[O-]`, the inhibition was 9.18%. With `O=[N+]([O-])c1ccc(N/N=C/c2c[nH]c3ccccc23)cc1` the figure was 7.03%. Next, `CCOc1ccccc1/C=N/Nc1ccccc1[N+](=O)[O-]`: 28.9%; `CCCOc1ccc(/C=N/Nc2ccccc2[N+](=O)[O-])c(O)c1`: 3.15%; `O=[N+]([O-])c1ccccc1N/N=C\c1ccccc1Cl`: 1.01%.

`Cc1cccc(NC(=O)Cn2nc(-c3ccco3)ccc2=O)c1C`: the inhibition is 0.81%. With `COC(C[C@H](O)C[C@@H](O)[C@H](C)OCc1ccccc1)OC` the figure was -2.93%; with `CCCCOCCCNC(=S)Nc1ccc(S(=O)(=O)N2CCOCC2)cc1`, 0.29%; with `CCCCC1=C(C(=O)OCC)C(C(=O)OCC)Oc2ccccc21` (stereo unspecified), -8.03%. On to `COc1ccc(CN(CC(=O)NCc2ccccc2)C(=O)CCC(=O)Nc2ccccn2)cc1`, for which the inhibition was -6.86%.

As for `C/C=C(\C)CN1CCC(n2nccc2NC(=O)CCCc2ccccc2)CC1`, the inhibition is -5.21%. With `CCCN(CC(=O)Nc1ccccc1C)C(=O)c1ccc(=O)n(Cc2ccccc2)n1` the figure was 5.93%; with `CN(C)N1C(N)=C(C#N)C(c2cccnc2)C2=C1CCCC2=O` (stereo unspecified), 0.98%; with `COc1ccc(Cl)cc1NS(=O)(=O)c1cn(C)nc1C`, -6.95%. In the case of `Cc1c(C)n(Cc2ccccc2)c2ccc(C(=O)OCCN(C)C)cc12`, the inhibition was 18.7%.

As to `Cc1c(C)n(CCN(C)C)c2ccc(C(=O)OCCN(C)C)cc12`, the inhibition is -4.19%.

Regarding `CCn1ccnc1CN(C)Cc1cn(-c2cc(C)ccc2C)nc1-c1ccccc1`, the inhibition is 7.7%. Next, `Cc1ccc(C)c(-n2cc(CNCCCn3cccn3)c(-c3ccccc3)n2)c1`: -27.8%.
